# COUP-TFII inh = inhibitors of human COUP-TFII (NR2F2); P24468; HEK293T NGFI-A luciferase reporter, luminescence; inhibition, % at 8.6 µM; actives 0.7% (n = 370,000); AID 686940;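 active = inhibition above a per-plate cutoff, mean inhibition of test wells between control levels plus 3 SD, cut at about 38% in these data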;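 note: cells cotransfected with COUP-TFII expression vector driving the NGFI-A reporter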
# Target sequence (P24468 whole entry, looked up): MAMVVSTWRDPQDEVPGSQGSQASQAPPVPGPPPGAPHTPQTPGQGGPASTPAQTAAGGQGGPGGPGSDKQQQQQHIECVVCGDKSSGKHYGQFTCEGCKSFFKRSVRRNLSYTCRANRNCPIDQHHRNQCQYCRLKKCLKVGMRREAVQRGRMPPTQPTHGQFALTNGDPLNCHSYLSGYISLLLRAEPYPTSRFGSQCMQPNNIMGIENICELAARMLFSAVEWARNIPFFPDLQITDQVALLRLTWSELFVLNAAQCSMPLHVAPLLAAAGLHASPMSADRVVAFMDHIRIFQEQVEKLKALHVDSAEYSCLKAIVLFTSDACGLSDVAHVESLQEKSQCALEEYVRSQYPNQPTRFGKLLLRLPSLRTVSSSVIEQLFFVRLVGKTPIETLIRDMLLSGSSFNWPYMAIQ
# Jurkat NFkB inh = lowers PMA/ionomycin-induced NF-kB signal in Jurkat cells. PMA/ionomycin-induced NF-kB luciferase reporter, luminescence. inhibition, % at 4 µM. actives 0.53% (n = 330,000). AID 435003; in the data active = inhibition above about 50%
# 697 NFkB inh = lowers PMA/ionomycin-induced NF-kB signal in 697 B cells; actives 0.33% (n = 330,000); inhibition, % at 4 µM; 697 B-cell NF-kB luciferase reporter, 16 h; in the data active = inhibition above about 35%
# Gli-Sufu block = Gli-Sufu pathway antagonism; Sufu-KO-LIGHT fibroblasts, Gli luciferase reporter luminescence; inhibition, % at 5 µM; actives 0.74% (n = 340,000);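 active = inhibition above about 55%, limit read from the data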
# GalR3 antagonist = human GalR3 antagonism. HEK293 GalR3-CNG cAMP membrane potential fluorescence; galR3 body fused to GalR1 C-terminus. inhibition, % at 3 µM. actives 0.44% (n = 360,000);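 active = inhibition above the screen-wide average plus 3 SD, cut at about 13% in these data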;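 note: forskolin and galanin both at EC90 stimulate the cells; cAMP rise reported by CNG channel membrane potential dye signal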
# GalR3 antag conf = confirmation of human galanin receptor 3 antagonists; AID 652245; shares compounds with GalR3 antagonist; HEK293 GalR3 CNG cAMP biosensor, membrane potential fluorescence; galR3 fused to GalR1 carboxy tail; challenged with forskolin and galanin at EC90; inhibition, % at 3 µM; actives 59% (n = 1,600);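 active = inhibition above the primary screen's cutoff, the mean inhibition of all screened compounds plus 3 SD, cut at about 13% in these data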
# CNG parental = parental cell agonism counter-screen for GalR3 antagonists; shares compounds with GalR3 antagonist; HEK293-CNG parental cells, cAMP membrane potential fluorescence; normalised: DMSO wells 0%, forskolin wells 100%; activation, % at 3 µM; actives 10% (n = 1,600); AID 652268; in the data active = activation above about 1.3%
# A number is an active result; . = inactive; / = no result given. An excerpt weighted towards active compounds, which were near 2% of everything screened.
SMILES,COUP-TFII inh,Jurkat NFkB inh,697 NFkB inh,Gli-Sufu block,GalR3 antagonist,GalR3 antag conf,CNG parental
C/C(=N\OCc1nc2ccccc2c(=O)n1/N=C/c1cc(C)cc([N+](=O)[O-])c1O)c1ccccc1,.,.,.,.,67,70,.
CCc1cccc(NC(=O)CN(C)S(=O)(=O)c2cccs2)c1,.,.,.,.,14.1,.,.
O=C(Nc1nc(-c2ccc3c(c2)OCCO3)cs1)c1ccc(S(=O)(=O)N2CCCCC2)cc1,.,.,.,.,20,15,.
Cc1ccc(Nc2c(-c3ccc(N4CCOCC4)cc3)nc3cnccn23)cc1,.,.,.,.,16,.,.
COc1cc(CC2COC(=O)C2Cc2ccc(O)c(OC)c2)ccc1O (stereo not given),.,/,/,/,.,/,/
COc1cc2c(cc1OC)C(c1ccc(C)cc1)NC(=O)C2 (stereo not given),.,.,.,.,14.4,.,.
CCO[C@@H]1OC(C(N)=O)=C[C@H](c2ccc(C(F)(F)F)cc2)[C@H]1CCCO,.,.,.,.,16,.,.
CCOC(=O)Nc1cccc(NC(=O)c2ccccc2F)c1,.,.,.,.,19,.,.
Cc1nc(S(=O)(=O)Cc2ccccc2Cl)nc2c1CCC2,.,.,.,.,27,.,.
CN(C)c1cccc(/C=C2\CC3(OC(=O)c4ccccc4)CCCN2C3)c1 (stereo not given),.,/,/,/,/,/,/
Cc1ccc(CNC(=O)COC(=O)Cc2ccc(-c3ccccc3)cc2)cc1,.,.,.,.,.,/,/
O=C(Cc1ccsc1)N1CCc2c([nH]c3ccccc23)C1c1ccccn1 (stereo not given),.,.,.,.,16,.,.
CC(NCC1COc2ccccc2O1)C(=O)NCc1ccccc1 (stereo not given),.,.,.,.,13,.,.
C/C(O)=c1/c(=O)nc2cccc3c2=c1c1ccccc1c3=O,.,.,.,.,19,14,.
O=C(N/N=C/C1CC=CCC1)c1ccc(O)cc1O (stereo not given),.,.,.,.,.,/,/
O=C1N[C@@H](Cc2c[nH]c3ccccc23)COC(=O)[C@@H](Cc2ccc(F)cc2)C/C=C\C[C@H]1CC(=O)N(CCO)Cc1ccccc1,.,.,.,.,.,/,/
CCOC(=O)c1ccc(NC(=O)CN2CCc3ccccc3C2)cc1,.,.,.,.,.,/,/
O=C(NCc1ccco1)C1CCCN(c2ncccn2)C1 (stereo not given),.,/,/,/,/,/,/
O=C(COC(=O)/C=C/c1ccco1)NCc1ccco1,.,.,.,.,15,.,.
CCOC(=O)CSc1nc2ccc(NC(=O)CSc3nnnn3Cc3ccccc3)cc2s1,.,.,.,.,.,/,/
COc1ccc(-c2noc(CCC(=O)NCCCN3CCC(Cc4ccccc4)CC3)n2)cc1,.,.,.,.,76.3,.,6.1
COCCOC(=O)c1[nH]c2c(c1C)C(=O)CC(c1ccc(F)cc1)C2 (stereo not given),.,.,.,.,.,/,/
Cc1ccc(N2C(=O)c3cccc4c([N+](=O)[O-])ccc(c34)C2=O)c2cccnc12,.,.,.,.,14.1,17.3,.
O=C(Nc1ccccn1)c1ccc(C(=O)Nc2ccccn2)cc1,/,.,.,.,/,/,/
CCOc1ccc(C2CC=C(C(=O)O)CN2S(=O)(=O)c2ccc(C)cc2)cc1 (stereo not given),.,/,/,/,/,/,/
SMILES,COUP-TFII inh,Jurkat NFkB inh,697 NFkB inh,Gli-Sufu block,GalR3 antagonist,GalR3 antag conf,CNG parental
O=C(N[C@H]1C/C=C\C[C@H](CC(=O)N(CCO)Cc2ccccc2)C(=O)NC[C@H](c2ccccc2)OC1=O)OCC1c2ccccc2-c2ccccc21,/,.,.,.,/,/,/
CC1CN(C)C(C)C/C1=N/Oc1ccccc1[N+](=O)[O-] (stereo not given),.,.,.,.,13,.,.
COC(=O)c1ccc(CSc2nnc(-c3c[nH]c4ccccc34)n2-c2ccccc2)cc1,.,.,.,.,.,/,/
Cc1ccc(NC(=O)/C(C#N)=C/c2cn(CC(=O)NCc3ccco3)c3ccccc23)cc1C,.,.,.,.,.,/,/
COc1cc(/C=C/c2ccc3c([N+](=O)[O-])cccc3n2)ccc1OCC(=O)O,.,.,.,.,.,/,/
O=C(C1CC1)N1CCN(c2ccnc3cc(Cl)ccc23)CC1,.,.,.,.,.,/,/
